From PubChem BioAssay (NCI)
Compounds without any hit were thinned out: in the full panel of roughly 83,000, 20% have a hit.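 Interpretation: 100, growth as untreated; towards 0, rising growth inhibition; 0, no net growth; 0 to -100, cell death. Compounds scoring below 10 were considered active.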 Unmarked numbers belong to inactive results.

Each compound was assayed on NCI/ADR-RES ovarian (assay: NCI-60 one-dose screen, 48 h (100 = growth as untreated, 0 = no growth, -100 = all killed)). Conditions: 10 µM unless noted.

Compound	growth
CC1(C)CC(=O)C(c2c(-c3ccccc3)[nH]c3[nH]c(=S)[nH]c(=O)c23)=C(O)C1	108%
O=C(/C=C/c1cccc(Br)c1)c1ccccc1	103%
O=C(CO[N+](=O)[O-])Nc1ccc(C(=O)/C=C/c2ccc(Cl)cc2)cc1	29.9%
CN(C)c1ccc(/C=C\C2=[N+](C)c3ccccc3C2(C)C)cc1	84.1%
COc1ccc(CCN2CC=Cn3c2nc2ccccc2c3=O)cc1	15%
